Test results from PubChem BioAssay (NCI).
The panel holds about 83,000 compounds, 20% with a hit somewhere; the sample as a whole holds those more often.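 How to read the values: 0–100, growth inhibition (40 = 60% inhibited); 0, no net growth; -100 to 0, cell death (-40 = 40% of starting cells died; -100 = all dead).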 A number with no mark means an inactive call. Active and inactive are the calls of the source.

These compounds were tested on PC-3 prostate (assay: NCI-60 one-dose screen, 48 h (100 = growth as untreated, 0 = no growth, -100 = all killed)). Settings: 10 µM.
Protocol: Growth inhibition of the PC-3 human tumor cell line is measured as a screen for anti-cancer activity. Cells are grown in 96 well plates and exposed to the test compound for 48 hours. Compounds are tested at a single concentration, which is 10^-5 M for most compounds. The reported endpoint is percent growth (GI% or GIPRCNT), where numbers from 0 - 100% represent growth inhibition, and numbers from -100% - 0 represent cell death. For example, a value of 40 represents 60% growth inhibition. A value of 0 means no net growth occurred over the course of the experiment. A value of -40 indicates 40% of cells at the beginning of the experiment died by the end of the experiment. A value of -100 means all cells are dead at the end of the experiment.
NCI-60 Human Tumor Cell Lines Screen was performed using the standard one-dose NCI protocol, which is described in more detail at https://dtp.cancer.gov/discovery_development/nci-60/default.htm.
Compounds with GIPRCNT values below 10 were considered active. Activity score was based on GIPRCNT using the following formula: […]
Score is 0 for GIPRCNT values of 100 or above, 50 for GIPRCNT values of 0, and 100 for GIPRCNT values of -100.

SMILES | growth
Nc1n[nH]c2cccc(C#Cc3cccc(NC(=O)Nc4cc(C(F)(F)F)cc(C(F)(F)F)c4)c3)c12 | -4.77% (active)
O=C(N/N=C/c1ccc(-c2cccc([N+](=O)[O-])c2)o1)c1[nH]c2ccc(Br)cc2c1-c1ccccc1 | 18.8%
O=C(N=Nc1c(O)[nH]c2ccc(Br)cc12)c1ccc2nc(-c3ccccc3)[nH]c2c1 | -84.5% (active)
CONC[C@]1(C)C=C2C(=O)[C@](C)(O)C3(CC3)C(C)=C2[C@H]1O | 3.46% (active)
Cn1cc(/C=N/Nc2ccnc3cc(Cl)ccc23)c2ccccc21 | -51.5% (active)
CC(=O)Oc1ccccc1C(=O)Oc1ccc(C(=O)/C=C/c2ccncc2)cc1 | 54.7%
O=C(Nc1cc(Cl)cc(Cl)c1)Nc1cc(Cl)cc(Cl)c1 | 0.387% (active)
COC[C@@H](CC(C)C)N=C1NC(=O)/C(=C/c2ccc3ncsc3c2)N1 | 30.9%
Cc1cccc2cc(-c3cc(-c4ccccc4)nc(=O)[nH]3)c(Cl)nc12 | 77.6%
Cc1ccc(NC(=O)NCn2c(=O)[nH]c3ccccc3c2=O)cc1 | 84.1%
Cc1ccc(-c2nc3ccc(C(=O)N=Nc4c(O)[nH]c5ccc(Br)cc45)cc3[nH]2)cc1 | 62.6%
COc1ccc([C@H]2C(C(=O)c3ccc(Cl)cc3)C3(N[C@@H]2c2ccccc2)C(=O)Nc2ccc(Cl)cc23)cc1 (stereo not given in full) | 18.1%
O=C(/C=C/Nc1ccccc1)c1ccc2c(c1)Nc1ccccc1S2 | 78.5%
COc1ccccc1[C@H]1C(C(=O)c2ccc(Cl)cc2)C2(N[C@@H]1c1ccccc1)C(=O)Nc1ccccc12 (stereo not given in full) | 5.37% (active)
O=C(c1ccc([N+](=O)[O-])c([N+](=O)[O-])c1O)n1[nH]c(=O)c2ccccc2c1=O | 74.1%
N#Cc1c(-c2ccc(F)cc2)nc(SCc2ccc([N+](=O)[O-])cc2)nc1N1CCOCC1 | 59.1%
O=C(CSc1nnc(-c2c[nH]c3ccccc23)n1-c1ccccc1)Nc1ccc(C(=O)/C=C/c2cccc([N+](=O)[O-])c2)cc1 | 87%
COc1cc2c3c(n(CCCN4CCOCC4)c(=O)c2cc1OC)-c1nc2c(cc1C3=O)OCO2 | 43.6%
O=C(NO)c1ccc(CNC(=O)[C@H]2Cc3c([nH]c4ccccc34)[C@H](c3ccc(Cl)cc3)N2)cc1 | 21.4%
O=C(c1ccc(O)cc1)C1[C@H](c2ccc(Br)cc2)[C@@H](c2ccccc2)NC12C(=O)Nc1ccc(Br)cc12 (stereo not given in full) | 21.4%

SMILES | growth
COc1ccc(C2N(c3ccc(Br)cc3)N=C(C(C)=O)N2[C@H]2[C@H](OC(C)=O)O[C@H](COC(C)=O)[C@@H](OC(C)=O)[C@@H]2OC(C)=O)cc1 (stereo not given in full) | 43.2%
C/C(=N\N=C\c1ccc(N(C)C)cc1)c1ccc2c(c1)Nc1ccccc1S2 | 54%
N#Cc1c(NC(=O)c2ccc(C(F)(F)F)c(Cl)c2)sc2c1CCC(=O)C2 | -10.2% (active)
CC(=O)c1ccc(NC(=O)NCn2c(=O)[nH]c3ccccc3c2=O)cc1 | 86.9%
O=C(NO)c1ccc(Cn2ccc3c(Nc4ccccc4)ncnc32)cc1 | 15%
CN1C(=O)N(C)C2SC(N/N=C/c3ccc(F)cc3)=NC21 (stereo not given) | 66.2%
Cc1ccc(NC(=O)c2ccc(-n3c(=O)[nH]c4ccccc4c3=O)cc2)cc1 | 96.1%
CN1CCN(Cc2ccc(NC(=O)c3cncc(C#Cc4cnc5ccc(N[C@H]6CCOC6)nn45)c3)cc2C(F)(F)F)CC1 | -20.7% (active)
O=C(O)CCCCCCCCCCN1C(=O)/C(=C/c2cnc(-c3ccccc3)s2)SC1=S | 95%
Cc1ccc(-c2cc(C(=O)N=Nc3c(O)[nH]c4ccc(Br)cc34)c3ccccc3n2)cc1 | 52.9%
O=c1nc(-c2ccccc2)cc(-c2cc3ccccc3nc2Cl)[nH]1 | 31.8%
O=C(CNc1nc(-c2ccccc2)cs1)Nc1ccc(Cl)cc1[N+](=O)[O-] | 10.5%
CC(=C(c1ccc(OCCN2CCCCCC2)cc1)c1ccc(OCCN2CCCCCC2)cc1)c1ccc(Cl)cc1 | -83.3% (active)
O=C(NO)c1ccc(Cn2ccc3c(NCc4ccccc4)ncnc32)cc1 | 7.14% (active)
O=C(Nc1ccc(OCC(=O)c2ccccc2)cc1)Nc1ccc(Cl)c(C(F)(F)F)c1 | 6.92% (active)
O=C1Nc2cc(Cl)ccc2/C1=C/c1cccc(OCc2ccc(Br)cc2F)c1 | 19.3%
COc1cc(/C=C/C(=O)c2ccc(F)cc2)ccc1Oc1nc(Nc2ccc(F)cc2)nc(N(C)C)n1 | 63.9%
O=C(CNc1nc(-c2ccccc2)cs1)Nc1cccc([N+](=O)[O-])c1 | -18.5% (active)
Nc1nc(Nc2ccc(Cl)cc2)nn1Cc1cccc(Br)c1 | 22.9%
CCCCCc1ccc(S(=O)(=O)Nc2cc(-c3csc(N(C)C(C)=O)n3)ccc2N2CCN(C)CC2)cc1 | 37%
